Source: PubChem BioAssay
D1 antag – antagonists of human D1 dopamine receptor; hit rate 3.2% among 360,000; activity change, negative = inhibition, % at 10 µM; P21728; HEK293 TREx D1 cells, calcium flux, dopamine EC80; stronger effect = lower value; AID 504652; in the data active = activity change below about -30%; note: % is set by controls: 0 for no effect and ±100 for the full control effect
Target sequence (P21728 whole entry, looked up): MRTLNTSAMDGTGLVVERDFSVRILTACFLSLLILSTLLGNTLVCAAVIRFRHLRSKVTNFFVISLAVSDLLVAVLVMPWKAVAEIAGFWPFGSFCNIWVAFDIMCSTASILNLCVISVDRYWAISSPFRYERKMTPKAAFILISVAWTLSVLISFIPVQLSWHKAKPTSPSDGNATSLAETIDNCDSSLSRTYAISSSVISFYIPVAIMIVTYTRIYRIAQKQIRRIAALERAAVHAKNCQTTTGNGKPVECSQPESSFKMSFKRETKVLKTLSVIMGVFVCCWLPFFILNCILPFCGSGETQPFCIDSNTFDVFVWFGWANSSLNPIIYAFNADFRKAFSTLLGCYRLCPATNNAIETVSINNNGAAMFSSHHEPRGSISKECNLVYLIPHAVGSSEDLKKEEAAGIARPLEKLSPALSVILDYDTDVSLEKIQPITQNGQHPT
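Compound effects on dopamine-evoked calcium signalling were measured in tetracycline-induced HEK293 Trex D1 cells. Dopamine at EC80 followed a 180 s compound pre-read, and fluorescence was tracked kinetically for 180 s more.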
D1 agonist – human D1 receptor agonism | P21728 | HEK293 T-REx D1 cells, calcium flux, agonist mode | activation, % at 2 µM | hit rate 1% among 360,000; note: 0% is about no effect
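Agonism was scored from calcium flux recorded over 180 s (1 read/s) after pintool compound addition, following a 10-cycle baseline. Cells were inducible force-coupled HEK293 TREx D1, plated overnight at 30 C and loaded with no-wash calcium dye.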
D1 PAM – enhances dopamine response at the human D1 receptor. P21728. HEK293 TREx D1 cells, calcium flux, dopamine EC20 potentiation. potentiation, % at 10 µM. hit rate 0.036% among 360,000; in the data active = potentiation above about 30%; note: 0% is about no effect
TRHR ag – activates the human TRH receptor; TRHR cells, calcium flux fluo-8, FDSS agonist mode; hit rate 0.18% among 360,000; activation, % at 2 µM; note: 0% is about no effect
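Fluo-8-loaded TRHR cells; 10 s baseline, compound added, kinetic Ca2+ fluorescence read 1/s, agonist mode.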
TRHR PAM – allosteric enhancers of human TRH receptor; TRHR cells, fluo-8 calcium fluorescence, EC20 TRH enhancement; enhancement, % at 2 µM; hit rate 0.66% among 360,000; AID 493056; in the data active = enhancement above about 30%; note: 0% is about no effect
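Enhancer read-out: after compound pinning and an initial kinetic agonist-mode read, an EC20 of TRH (10 nM final) was injected and fluo-8 calcium signal (Ex 480/Em 530) followed at 1 s/cycle for 100 cycles in TRHR-expressing cells.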
An asterisk follows results filed as active; . = not tested or not shown. The list is not random: actives were taken first. Their share in the collection is about 4.6%. Cut-off read from the data, not from the text of the source, unless noted: active = activation above about 30%; inactive = the rest.

SMILES	D1 antag	D1 agonist	D1 PAM	TRHR ag	TRHR PAM
CC(C)(CC(=O)NCc1ccc(Cl)cc1Cl)CC1=NS(=O)(=O)c2ccccc2N1	-51*	21	-5	0	-3
CCC(=O)N1CCc2cc(Br)cc(S(=O)(=O)N3CCCC(C(=O)NCc4ccccc4)C3)c21 (configuration not stated)	7	1	-2	0	-3
CC(=O)c1ccc(NC(=O)c2nc(-c3ccccc3)n(-c3ccccc3Cl)n2)cc1	-8	3	-2	0	1
Cc1ccc(S(=O)(=O)NCCc2c[nH]c3ccccc23)cc1	-19	4	-6	0	-1
N#CCn1c(CN2CCCC2)nc2ccccc2c1=O	-5	1	-5	1	8
O=C(Nc1nccs1)c1ccc(CSc2nnnn2-c2ccccc2)cc1	-34*	9	1	-1	2
CC(C)c1ccc2c(c1)NC(c1ccc(F)cc1)=NC(c1cccs1)=N2	7	0	4	0	7
CC(C)N1C(=O)C(O)(C2COC(C)(C)CC2=O)c2ccccc21 (configuration not stated)	4	1	5	0	33*
CCCS(=O)(=O)Nc1cc(-c2cn3ccc(C)cc3n2)ccc1C	3	0	59*	-3	1
NC(=O)CSc1nnc(Cc2csc(Nc3ccccc3)n2)n1Cc1ccccc1	11	1	-4	0	-4
CCOC(=O)C1=C(C)NC(C)=C(C(=O)OCC)C1C(=O)OCC(=O)N(C)C1CCS(=O)(=O)C1 (configuration not stated)	-36*	2	-4	0	-4
Cc1ccc(SCc2nc(-c3ccc(C(=O)NCc4ccccc4Cl)cc3)oc2C)cc1	7	5	-1	1	4
C=CCSc1nnc(-c2cc3c(-c4ccccc4)nn(C)c3s2)n1C	-46*	2	-1	0	2
O=C(Nc1ccc(Cl)cc1)c1cc2c(Cl)nc3ccccc3c2s1	-8	3	-6	1	48*
O=C(CCCN1Cc2ccccc2C1)c1ccc(F)cc1	-71*	9	-12	0	-4
CCOC(=O)CSc1nnc(CNC(=O)c2ccc(S(=O)(=O)N3CCCC3)cc2)n1C	7	54*	-2	-2	-2
COc1cccc(C(=O)c2cn(CC(=O)Nc3cccc(C)c3C)c3nc(C)ccc3c2=O)c1	31	3	-4	0	-1
O=C(O)c1ccc(-n2c(/C=C/c3ccccc3)nc3ccccc3c2=O)cc1	-5	0	12	0	-7
COC(=O)c1ccc2c(=O)n(Cc3ccc(C(=O)NCCCN4CCC(C)CC4)cc3)c(=S)[nH]c2c1	-42*	0	-11	0	3
Cn1c(=O)cc(OCC(=O)NCCCN2CCN(c3ccccc3F)CC2)c2ccccc21	-13	0	-8	0	4
COc1ccc(S(=O)(=O)N(C)c2ccc(C(=O)Nc3cccnc3)cc2)cc1	-33*	3	-2	0	-3
CCOC(=O)c1cccnc1SCC(=O)N(C)c1ccccc1	-44*	5	1	0	3
Cc1ccc(C)c(S(=O)(=O)Nc2ccc(C(=O)NCCCN3CCOCC3)cc2)c1	11	2	5	0	1
Cc1cc(C)cc(Nc2nc3c(S(=O)(=O)c4cccc(Cl)c4)nnn3c3ccsc23)c1	4	1	-6	0	7
N#Cc1nc(Nc2cccc(F)c2)nc(NC2CCCC2)n1	-34*	14	-6	0	0
SMILES	D1 antag	D1 agonist	D1 PAM	TRHR ag	TRHR PAM
CCc1ccc(-n2nc(CO)c(C(=O)NCc3ccccc3OC)n2)cc1	4	2	1	-1	3
Cc1cnccc1NC(=O)c1cccs1	-41*	2	-2	0	8
Cc1onc(-c2ccccc2)c1C(=O)OCC(=O)Nc1cccc(Cl)c1	2	47*	.	2	-6
CSc1nnc(C)c(/C=C/Nc2ccc(Cl)cc2)n1	-6	80*	-1	31*	4
N/C(=N\OC(=O)c1cccc(Cl)c1)c1ccccn1	-38*	0	-9	0	4
O=C(O)c1ccccc1C(=O)N1CCN(c2cccc(Cl)c2)CC1	-44*	5	-24	1	-1
O=C(NCCCN1CCCCCC1)c1ccc(CS(=O)(=O)Cc2ccccc2F)o1	1	-1	4	0	1
COC(=O)N1CCN(c2ccc(Cl)c(Cl)c2)CC1	-6	13	5	0	-2
COc1ccc([C@]23Cc4cc(OC)c(OC)cc4C(O2)C2=C(CC4(CCCCC4)OC2=O)O3)cc1	9	1	-4	0	-5
CCCCCCc1cc2cc(S(=O)(=O)c3ccc(Cl)cc3)c(=O)oc2cc1O	-6	32*	-2	12	-8
COc1ccc(C(=O)NNC(=S)NC(=O)C(C)(C)C)cc1	-35*	306*	-4	79*	-11
CCOc1ccccc1C(=O)NC1CCN(Cc2ccccc2)CC1	-31*	0	0	0	-3
CC(C)(C)OC(=O)NCc1nnc(-c2cc3ccccc3[nH]2)s1	-4	0	-6	1	1
CCOc1ccccc1CNC(=O)c1cccc(NC(=O)c2nsc3ccccc23)c1	-14	2	-1	0	-5
COCCn1c(-c2ccc(Br)cc2)csc1=Nc1cccnc1	-34*	4	-7	-1	-9
CCc1cc(=O)[nH]c(SCc2nc(-c3ccccc3)no2)n1	22	4	2	0	3
O=C(OCCN1C(=O)c2cccc3c(N4CCOCC4)ccc(c23)C1=O)c1cccc(Cl)c1	24	83*	-3	35*	1
Cc1ccc(NC(=O)C2CCN(C(=O)c3ccco3)CC2)cc1C	28	0	-5	0	-4
CCn1nc(C)cc1C(=O)NC1CC(C)(C)Cc2c1cnn2-c1cccc(F)c1 (configuration not stated)	-64*	0	-14	0	-8
COc1ccc(OC)c(NC(=O)Cn2cc(S(=O)(=O)c3ccccc3)c(=O)c3cc(C)ccc32)c1	1	4	-1	0	-1
CC(=O)Nc1ccc(NC(=O)CN2C(=O)CC(c3ccco3)Sc3ccccc32)cc1 (configuration not stated)	2	2	-4	0	0
Cn1c(=O)c2c(nc(NCc3ccccc3)n2Cc2ccccc2Cl)n(C)c1=O	-30*	-2	-7	0	12
CCCCCn1c(=O)c2c(nc3n2CCN3c2ccc(Br)cc2)n(C)c1=O	7	0	4	0	0
